The values below come from PubChem BioAssay (NCATS).

Test [1] in a line: qHTS Assay for Identifying Gametocytocidal Compounds (AID 743244; active = well fitted curve in the direction sought with a large enough effect; an effect the other way counts as inactive or inconclusive; note: potency is the fitted concentration of half-maximal effect;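 for max response: % is set by controls: 0 for no effect and ±100 for the full control effect; actives lower the fluorescent signal which means gametocytes are killed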). The note with it: P. falciparum 3D7 stage III-V gametocytes, alamarBlue, 72 h; max response: stronger effect = lower value. A digest of the protocol: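 Viability read-out was resazurin reduction (alamarBlue, 24 h) measured at Ex 525/Em 598 nm. Beforehand, late-stage (III-V) 3D7 P. falciparum gametocytes at 20,000 cells/well were incubated with compound 72 h at 37C under 5% CO2.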
(In general: In qHTS, concentration-response curves come from the screen itself.)

Test [2] can be described thus: qHTS profiling for inhibitors of Plasmodium falciparum (3D7) proliferation (AID 743322).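 Note: infected erythrocytes exposed to compound for 72 h before lysis; 100% = DMSO vehicle wells and 0% = 0.29 µM artemisinin.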 The note with it: P. falciparum 3D7 proliferation; at 28.7 µM (top of the series) unless noted. A digest of the protocol:
(§1)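 Parasite DNA was quantified by SYBR Green I fluorescence (ex 485, em 535 nm) after overnight lysis in saponin/Triton buffer at room temperature. Cultures at 0.3% parasitemia and 2.5% hematocrit were first exposed to compound for 72 h at 37 C; signals were normalised to artemisinin (0.29 uM) and vehicle wells.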

Test [3] can be described thus: qHTS profiling for inhibitors of Plasmodium falciparum (DD2) proliferation (AID 743323). The note with it: lower = more inhibition; at 28.7 µM (top of the series) unless noted. In short, it runs like this:
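P. falciparum Dd2-infected erythrocytes (0.3% parasitemia, 2.5% hematocrit) exposed 72 h at 37 C, 5% CO2. Lysis with SYBR Green, overnight at room temperature, fluorescence 485/535 nm; normalized to 0.29 uM artemisinin and DMSO.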

Test [4] in a line: qHTS profiling for inhibitors of Plasmodium falciparum (HB3) proliferation (AID 743324; active = well fitted curve in the direction sought with a large enough effect; an effect the other way counts as inactive or inconclusive;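 note: 100% = DMSO vehicle wells and 0% = artemisinin-treated control wells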). The note with it: Plasmodium falciparum HB3 blood-stage proliferation; at 28.7 µM (top of the series) unless noted. In short, it runs like this: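 SYBR Green fluorescence (485 ex/535 em) of lysed cultures, incubated overnight at room temperature in the dark, quantifies parasite DNA. Infected erythrocytes at 0.3% parasitemia and 2.5% hematocrit were exposed 72 h; values normalized to DMSO and 0.29 uM artemisinin controls.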

The nature of test [5]: qHTS profiling of the MIPE4 collection as inhibitors of Plasmodium falciparum (3D7) proliferation (AID 743344).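 Note: scaled between DMSO vehicle wells and 0.29 µM artemisinin as full inhibition.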 The note with it: P. falciparum 3D7 in erythrocytes, SYBR Green DNA fluorescence, 72 h; at 28.5 µM (top of the series). In short, it runs like this: as §1
Test [6] can be described thus: qHTS profiling of the MIPE4 collection as inhibitors of Plasmodium falciparum (DD2) proliferation (AID 743345). The note with it: P. falciparum Dd2 in erythrocytes, SYBR Green DNA, 72 h; at 28.5 µM (top of the series) unless noted. A digest of the protocol: as §1
Test [7] in a line: qHTS profiling of the MIPE4 collection as inhibitors of Plasmodium falciparum (DD2) proliferation (Rep 2) (AID 743346). The note with it: P. falciparum Dd2 in erythrocytes, SYBR Green DNA, 72 h; at 28.5 µM (top of the series). A digest of the protocol:
as §1

Test [8] is described as follows: qHTS profiling of the MIPE4 collection as inhibitors of Plasmodium falciparum (HB3) proliferation (AID 743347).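 Note: plate controls were DMSO vehicle wells for no effect and artemisinin wells for full effect.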 The note with it: P. falciparum HB3 in erythrocytes, SYBR Green DNA, 72 h; at 28.5 µM (top of the series). In short, it runs like this:
as §1

Each structure is given as a SMILES string. Records with an inconclusive call do not appear. Activity calls are given as the source filed them. Unless noted, the rule behind the calls is not given here.

With `Cc1ccccc1-n1c(Cn2cnc3c(N)ncnc32)nc2cccc(C)c2c1=O`, the max response in test [1] was 15.4% (inactive). Besides, in test [2], the remaining parasite growth % (stronger effect = lower value) was determined as 43.1%. Besides, in test [3], the activity, percent of control was 37.6%. In addition, the remaining proliferation (% of control), lower = more inhibition in test [4] stood at 24.9%. Further, the parasite growth, % of DMSO control in test [5] was 5.28%. For the same molecule, the parasite growth remaining, % of DMSO control (lower = more inhibition) in test [6] was 12.7%. This molecule also came in with a parasite growth, % of control (lower = inhibition) in test [7] of 6.97%. This molecule yielded a growth, % of control in test [8] of 2.42%.
For the molecule `CN[C@@H](C)C(=O)N[C@H]1CCCC[C@H]2CC[C@@H](C(=O)N[C@@H](c3ccccc3)c3cn(CCCCc4ccc(CCCCn5cc([C@@H](NC(=O)[C@@H]6CC[C@@H]7CCCC[C@H](NC(=O)[C@H](C)NC)C(=O)N76)c6ccccc6)nn5)cc4)nn3)N2C1=O`, the Potency in test [1] is 2.64 µM (active).
On to `CC(C)(C)c1[nH]cnc1C=c1[nH]c(=O)c(=Cc2ccccc2)[nH]c1=O`, for which the remaining parasite growth % (stronger effect = lower value) in test [2] was 58.1%. The molecule further had an activity, percent of control in test [3] of 49.6%. Besides, in test [4], the remaining proliferation (% of control), lower = more inhibition stood at 37.2%. In test [6], this molecule registered a parasite growth remaining, % of DMSO control (lower = more inhibition) of 41.8% [at 57.5 µM].
The molecule `COC1=C[C@@H]2[C@@H]3Cc4ccc(OC)c(O)c4[C@]2(CCN3C)CC1=O` gave a parasite growth, % of DMSO control in test [5] of 102%. The same molecule yielded a parasite growth remaining, % of DMSO control (lower = more inhibition) in test [6] of 84.4%. In test [7], this molecule gave a parasite growth, % of control (lower = inhibition) of 34.6%.
Regarding `NC1=NC(=O)N2CC12` (stereo not drawn), in test [1], the max response was -4.05% (inactive). Moreover, the parasite growth, % of DMSO control in test [5] turned out to be 49.2%. The parasite growth remaining, % of DMSO control (lower = more inhibition) in test [6] is 93.9%. Moreover, the parasite growth, % of control (lower = inhibition) in test [7] was 46.3%. For the same molecule, in test [8], the growth, % of control was determined as 68.6%.
Regarding `Cc1nc2cnc3ccc(C#Cc4cccnc4)cc3c2n1-c1ccc(C(C)(C)C#N)cc1`, the Potency in test [1] is 5.9 µM (active).
Take `CC(C)[C@]12O[C@H]1[C@@H]1O[C@]13[C@]1(O[C@H]1C[C@H]1C4=C(CC[C@@]13C)C(=O)OC4)[C@@H]2O`: the max response in test [1] is -3.04% (inactive). The remaining parasite growth % (stronger effect = lower value) in test [2] came to 103%. In addition, in test [3], the activity, percent of control is 96.4%. Further, the remaining proliferation (% of control), lower = more inhibition in test [4] came out at 95.4%.
As to `CCCCN1CCC(CNC(=O)c2c3n(c4ccccc24)CCCO3)CC1`, the remaining parasite growth % (stronger effect = lower value) in test [2] came out at 91.7%. The activity, percent of control in test [3] was determined as 54.7%. This molecule showed a remaining proliferation (% of control), lower = more inhibition in test [4] of 74.4%. In addition, in test [6], the parasite growth remaining, % of DMSO control (lower = more inhibition) was found to be 56.2%. This molecule showed a parasite growth, % of control (lower = inhibition) in test [7] of 38.7%. In test [8], this molecule displayed a growth, % of control of 32.4%.
As to `Nc1nc(-c2nn(Cc3ccccc3F)c3ncccc23)nc(N)c1N1CCOCC1`, the remaining parasite growth % (stronger effect = lower value) in test [2] turned out to be 100%. Moreover, the activity, percent of control in test [3] was 94.1%. Further, the remaining proliferation (% of control), lower = more inhibition in test [4] was determined as 67.6%. The molecule further had a parasite growth remaining, % of DMSO control (lower = more inhibition) in test [6] of 91.1%. In test [7], the parasite growth, % of control (lower = inhibition) was 60.8%. The growth, % of control in test [8] turned out to be 51.5%.
